The nature of experiment [1]: Cell Viability - HepG2 (AID 433).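 Note: potency is the fitted concentration of half-maximal effect; potency for ATP loss meaning cytotoxicity.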 The following applies: qHTS. In outline:
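HepG2 hepatocellular carcinoma cells (1500/well) were treated with compounds for 40 h at 37 °C in complete medium; intracellular ATP was read by CellTiter-Glo luminescence. Data were normalized to DMSO and 100 uM tamoxifen, and AC50 came from Hill fits.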
(In general: Quantitative high-throughput screening tests each substance at several concentrations.)

Experiment [2] is described as follows: Cell Viability - LYMP2-024 (AID 988; active = well fitted curve in the direction sought with a large enough effect; inconclusive = small, poorly fitted or top-dose-only effect, or another doubt; inactive = no such curve, though single readings can be large; an effect the other way counts as inactive or inconclusive; note: nearly all actives have a fitted effect of over 60% in size; note: potency is the fitted concentration of half-maximal effect;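 for activity change, negative = cytotoxicity: plate controls were DMSO only for no effect and 92 µM tetraoctylammonium bromide for full effect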). The note with it: LYMP2-024 lymphoblastoid cell viability; series mostly up to 92.2 µM. The procedure, abridged: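 Steps: seed 2500 cells/well, 5 hr 37 C; add compound, 24 hr 37 C; add CellTiter-Glo, 30 min room temperature; read luminescence. AC50 derived by Hill modelling of concentration-dependent ATP loss.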
The target of experiment [3] is Bile acid receptor (Homo sapiens) (UniProt Q96RI1). The experiment in a line: qHTS assay for small molecule agonists of farnesoid X receptor signaling (AID 588527).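 Note: 0% = vehicle basal and 100% = reference agonist.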 The note with it: HEK293T FXR-UAS-bla, beta-lactamase ratio, 16 h; stronger effect = higher value. In outline:
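Read-out: beta-lactamase reporter fluorescence with CCF4 substrate in GeneBLAzer FXR-UAS-bla HEK293T cells, after 16 h compound exposure at 37 C. Response scaled between DMSO basal (0%) and chenodeoxycholic acid at 100 uM (100%).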

The target in experiment [4] is Glucocorticoid receptor (Homo sapiens) (UniProt P04150). Put plainly: qHTS assay for small molecule agonists of glucocorticoid receptor signaling (AID 588532; active = well fitted curve in the direction sought with a large enough effect in the signal ratio, with a control signal flat; inconclusive = small, poorly fitted or top-dose-only effect, or a change in a side signal; inactive = no such curve, though single readings can be large or run the other way; the % refers to the signal ratio;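 note: 100% = dexamethasone at 0.1 µM and 0% = DMSO only wells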). The following applies: HeLa MMTV-bla, beta-lactamase ratio, agonist, 18 h; stronger effect = higher value; percent of dexamethasone control, DMSO zero. The procedure, abridged: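 Titration series, up to 92 uM, applied to GRE-bla HeLa cells for 18 h at 37 C. Detection by CCF4 FRET substrate after 2 h at RT.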

Experiment [5] in a line: qHTS assay for small molecule antagonists of peroxisome proliferator-activated receptor delta signaling (AID 588535; active = well fitted inhibition curve with a large enough effect in the signal ratio, with a control signal flat, not every such curve was filed as active; inconclusive = small, poorly fitted or top-dose-only effect, or effect the other way, or a change in a side signal; inactive = no such curve, though single readings can be large or run the other way; the % refers to the signal ratio;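 for max response: cells co-treated with a PPAR-delta agonist as stimulator during compound exposure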). The following applies: HEK293T PPARd-UAS-bla, beta-lactamase FRET ratio, 18 h; 460 nm channel. In outline:
(§1)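 Reporter: UAS-bla under PPAR-delta response element, HEK293T host. Medium: 2% charcoal/dextran FBS. Dosing: titration, 18 hrs, 37 C. Detection: CCF4, 2 hrs RT, 405 ex/460 and 530 em.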

Experiment [6] addresses Peroxisome proliferator-activated receptor delta (Homo sapiens) (UniProt Q03181). The description is as above. The following applies: HEK293T PPARd-UAS-bla, beta-lactamase FRET ratio, 18 h; series mostly up to 76.7 µM. In outline:
as §1

Experiment [7] concerns the target Peroxisome proliferator-activated receptor gamma (Homo sapiens) (UniProt P37231). Put plainly: qHTS assay for small molecule agonists of peroxisome proliferator-activated receptor gamma signaling (AID 588536; active = well fitted curve in the direction sought with a large enough effect in the signal ratio, with a control signal flat, not every such curve was filed as active; inconclusive = small, poorly fitted or top-dose-only effect, or effect the other way, or a change in a side signal; inactive = no such curve, though single readings can be large or run the other way; the % refers to the signal ratio;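 note: 0% = DMSO basal wells and 100% = rosiglitazone at 2 µM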). The following applies: HEK293 PPARg-UAS-bla, beta-lactamase ratio, 16 h, percent of rosiglitazone response, DMSO as zero; series mostly up to 76.7 µM. In outline:
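Test agents, titrated, stimulated HEK293 UAS-bla cells overnight (16 h, 37 C). Substrate CCF4 was then added for two hours at room temperature before fluorescence reading.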

The target of experiment [8] is Vitamin D3 receptor (Homo sapiens) (UniProt P11473). Put plainly: qHTS assay for small molecule agonists of vitamin D receptor signaling (AID 588543).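 Note: 0% = DMSO basal and 100% = reference agonist control.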 The following applies: HEK293T VDR-UAS-bla, beta-lactamase ratio, 16 h; series mostly up to 76.8 µM. In outline:
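GeneBLAzer VDR-UAS-bla HEK293T cells in 2% charcoal-stripped FBS medium were dosed with compound titrations for 16 h at 37 °C; CCF4 β-lactamase readout (405 nm ex, 460/530 nm em). EC50 and efficacy from Hill fits, normalized to 50 nM calcitriol (100%) and DMSO (0%).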

A short description of experiment [9]: qHTS assay for small molecule agonists of the antioxidant response element (ARE) signaling pathway (AID 651741; active = well fitted activation curve with a large enough effect in the signal ratio; inconclusive = small, poorly fitted or top-dose-only effect, or effect the other way, or a change in a side signal; the % refers to the signal ratio; note: potency is the fitted concentration of half-maximal effect; for activation: % of control where 0% means no effect). The following applies: HepG2 ARE-bla reporter, beta-lactamase FRET ratio, 16 h; series mostly up to 96 µM. The procedure, abridged:
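Compounds in DMSO are pinned onto HepG2 ARE-bla cells (2,000/well) that were preincubated 5 h; plates stay 16 h at 37 C, then beta-lactamase activity is detected with LiveBLAzer B/G substrate by fluorescence.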

A short description of experiment [10]: qHTS assay for small molecule activators of the nuclear factor-kappa B (NF-kB) signaling pathway (AID 651749; active = well fitted activation curve with a large enough effect in the signal ratio; inconclusive = small, poorly fitted or top-dose-only effect, or a change in a side signal; the % refers to the signal ratio; note: % of control where 0% means no effect). The following applies: NF-kB-bla ME-180 cells, beta-lactamase FRET ratio, 16 h; stronger effect = higher value. In outline:
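Screening used 2,000 ME-180 reporter cells per well exposed to pinned compound (23 nL) or DMSO; after 16 hr at 37C, beta-lactamase expression under NF-kB control was assessed through FRET.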

In experiment [11] the target is Nuclear receptor ROR-gamma (Homo sapiens) (UniProt P51449). The experiment in a line: qHTS assay for small molecule antagonists of the retinoid-related orphan receptor gamma (ROR-gamma) signaling pathway (AID 651802; active = well fitted curve in the direction sought with a large enough effect; inconclusive = small, poorly fitted or top-dose-only effect, or another doubt; inactive = no such curve, though single readings can be large; an effect the other way counts as inactive or inconclusive;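 note: CHO cells with doxycycline-induced ROR-gamma expression; luciferase reporter luminescence driven by ROR response element; % is set by controls: 0 for no effect and ±100 for the full control effect; nearly all actives have a fitted effect of over 60% in size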). The note with it: ROR-gamma antagonist cell reporter assay; series mostly up to 92.2 µM. In outline:
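CHO, TET-inducible ROR + RORE-LUC reporter, 1536-well qHTS. Compound pinned, doxycycline added, 16hr 37C/5% CO2. ONE-Glo, 30 min RT, luminescence; signal drop scored as antagonism.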

The target in experiment [12] is Mitogen-activated protein kinase 10 (Mus musculus) (UniProt Q61831). Put plainly: JNK3 AlphaScreen Assay (AID 530; active = well fitted curve in either direction with a large enough effect, not every such curve was filed as active; inconclusive = small, poorly fitted or top-dose-only effect, or another doubt;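 note: kinase came from lysate of stimulated human HepG2 cells; signal reports phosphorylation of biotinylated GST-cJun 1-79 at Ser73 with 10 µM ATP; % is set by controls: 0 for no effect and ±100 for the full control effect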). The following applies: JNK3 lysate, c-Jun phosphorylation; series mostly up to 57.1 µM. In outline:
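Inhibitors reduce antibody binding to phosphorylated biotin-cJun, lowering AlphaScreen luminescence. Lysates from HepG2 cells pre-activated by IL-1beta plus TNF-alpha supplied JNK3; compounds were titrated.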
(In Alpha technology, singlet oxygen from a donor bead excites a nearby acceptor bead.)

Experiment [13] can be described thus: Cell Viability - NIH 3T3 (AID 541; active = well fitted curve in the direction sought with a large enough effect; inconclusive = small, poorly fitted or top-dose-only effect, or another doubt; inactive = no such curve, though single readings can be large; an effect the other way counts as inactive or inconclusive;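 note: plate controls were DMSO alone for no effect and tamoxifen positive control for full effect; nearly all actives have a fitted effect of over 25% in size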). The following applies: NIH 3T3 cell viability, qHTS; activity change, negative = cytotoxicity: at 92.2 µM (top of the series). The procedure, abridged:
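Luminescent ATP signal (CellTiter-Glo) served as the viability read-out after NIH 3T3 cells were exposed to compounds over a concentration range for 40 hr at 37 °C. Hill-equation modelling of concentration-response data gave AC50.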

The nature of experiment [14]: MultiTox-Fluor Cytotoxicity Assay - LYMP1-002 - Dead Cells (AID 960; active = well fitted curve in the direction sought with a large enough effect; inconclusive = small, poorly fitted or top-dose-only effect, or another doubt; inactive = no such curve, though single readings can be large; an effect the other way counts as inactive or inconclusive; note: nearly all actives have a fitted effect of over 60% in size). The following applies: LYMP1-002 lymphoblastoid cells, dead-cell protease fluorescence; series mostly up to 46.1 µM. In outline: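 LYMP1-002 cells 2500/well; 5 hr 37 C pre-incubation; compound 16 hr 37 C; MultiTox-Fluor reagent 60 min RT; dead-cell fluor Ex/Em 485/520. Norm. to DMSO (0%) vs 15 uM tetraoctylammonium bromide (100%); Hill AC50.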

Experiment [15] concerns the target Tumor necrosis factor (Homo sapiens) (UniProt P01375). Put plainly: qHTS assay to identify small molecules that stimulate Tumor Necrosis Factor-alpha (TNF-alpha) secretion (AID 651757; active = well fitted curve in the direction sought with a large enough effect in the signal ratio; inconclusive = small, poorly fitted or top-dose-only effect, or a change in a side signal; inactive = no such curve, though single readings can be large or run the other way; the % refers to the signal ratio; note: 0% is about no effect). The following applies: Human cells, HTRF 665/615 ratio; series mostly up to 92.2 µM. The procedure, abridged:
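Read-out is HTRF, a TR-FRET sandwich of cryptate- and XL665-labeled anti-TNF-alpha antibodies detecting cytokine secreted by THP-1 cells. Cells had been incubated with test compounds at 37 C for 17 hrs beforehand.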

Experiment [16] can be described thus: Cell Viability - Jurkat (AID 426;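 active = dose-dependent loss of cell ATP signal giving a full or clear fitted curve, ranked by lower potency value; inconclusive = weak partial curve or response only at the top dose; inactive = no loss of viability signal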; note: potency is the fitted concentration of half-maximal effect). The note with it: qHTS. The procedure, abridged:
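qHTS, 1536-well; Jurkat E6-1, 5000 cells/well, complete medium; cpd 40 hr, 37 °C; CellTiter-Glo 20 min RT; luminescence. AC50 by Hill fit.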

The target in experiment [17] is Estrogen receptor (Homo sapiens) (UniProt P03372). Put plainly: qHTS assay for small molecule antagonists of estrogen receptor alpha signaling (AID 588513; active = well fitted curve in the direction sought with a large enough effect in the signal ratio, with a control signal flat, not every such curve was filed as active; inconclusive = small, poorly fitted or top-dose-only effect, or effect the other way, or a change in a side signal; inactive = no such curve, though single readings can be large or run the other way; the % refers to the signal ratio; note: potency is the fitted concentration of half-maximal effect). The note with it: ER-alpha-UAS-bla HEK293, beta-lactamase ratio, antagonist mode; series mostly up to 76.9 µM. The procedure, abridged:
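ER-alpha-UAS-bla GripTite HEK 293 cells in medium with 2% charcoal/dextran-treated FBS were preincubated 4 h at 37 C, dosed with compound (1:2 titration), stimulated with 0.5nM 17-beta-estradiol for 18 h, then read by CCF4 beta-lactamase fluorescence.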

The target of experiment [18] is Glucocorticoid receptor (Homo sapiens) (UniProt P04150). The experiment in a line: qHTS assay for small molecule antagonists of glucocorticoid receptor signaling (AID 588533; active = well fitted inhibition curve with a large enough effect in the signal ratio, with a control signal flat, not every such curve was filed as active; inconclusive = small, poorly fitted or top-dose-only effect, or effect the other way, or a change in a side signal; the % refers to the signal ratio;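 note: cells stimulated with 2 nM dexamethasone as agonist; % is set by controls: 0 for no effect and ±100 for the full control effect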). The following applies: HeLa MMTV-bla, GRE beta-lactamase ratio, antagonist mode, 18 h; series mostly up to 76.8 µM. In outline: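 Antagonist-mode qHTS: compound titrations added to GRE-bla HeLa cells, then dexamethasone 2 nM final; 18 h, 37 C. CCF4 FRET fluorescence normalized to dexamethasone and DMSO; IC50 from Hill fit.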

The target of experiment [19] is Peroxisome proliferator-activated receptor gamma (Homo sapiens) (UniProt P37231). The experiment in a line: qHTS assay for small molecule antagonists of peroxisome proliferator-activated receptor gamma signaling (AID 588537; active = well fitted inhibition curve with a large enough effect in the signal ratio, with a control signal flat, not every such curve was filed as active; inconclusive = small, poorly fitted or top-dose-only effect, or effect the other way, or a change in a side signal; the % refers to the signal ratio;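 note: reporter cells co-stimulated with 50 nM rosiglitazone agonist during compound treatment; % of control where 0% means no effect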). The following applies: HEK293 PPARg-UAS-bla, beta-lactamase ratio, antagonist mode; series mostly up to 76.8 µM. The procedure, abridged: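 We seeded GeneBLAzer HEK293 reporter cells at 3000 per well, allowed 6-6.5 h attachment at 37 C, then co-treated with test compound titrations and 50 nM rosiglitazone overnight (16 h). Inhibition was quantified from 460/530 nm emission ratios.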

Experiment [20] in a line: qHTS assay for small molecule disruptors of the mitochondrial membrane potential - 5 hr assay (AID 651755). Note: nearly all actives have a fitted effect of over 40% in size. Note: potency is the fitted concentration of half-maximal effect. The following applies: JC-1-type ratio dye; series mostly up to 92.2 µM. In outline:
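HepG2 cells, attached overnight at 37C, were exposed to compound or DMSO for 5 hr at 37C, 5% CO2. Mito-MPS dye was then added for 30 min, and fluorescence read at 490/535 nm (monomers) and 540/590 nm (aggregates).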

Values joined by “and” are separate entries in the source; they are usually repeats but may differ in a detail not shown here. Equal entries are not always repeated. Active and inactive are the calls of the source. Unless noted, calls come from the whole dose curve.

Chain of Nuclear receptor ROR-gamma (Homo sapiens) (P51449 whole entry, looked up): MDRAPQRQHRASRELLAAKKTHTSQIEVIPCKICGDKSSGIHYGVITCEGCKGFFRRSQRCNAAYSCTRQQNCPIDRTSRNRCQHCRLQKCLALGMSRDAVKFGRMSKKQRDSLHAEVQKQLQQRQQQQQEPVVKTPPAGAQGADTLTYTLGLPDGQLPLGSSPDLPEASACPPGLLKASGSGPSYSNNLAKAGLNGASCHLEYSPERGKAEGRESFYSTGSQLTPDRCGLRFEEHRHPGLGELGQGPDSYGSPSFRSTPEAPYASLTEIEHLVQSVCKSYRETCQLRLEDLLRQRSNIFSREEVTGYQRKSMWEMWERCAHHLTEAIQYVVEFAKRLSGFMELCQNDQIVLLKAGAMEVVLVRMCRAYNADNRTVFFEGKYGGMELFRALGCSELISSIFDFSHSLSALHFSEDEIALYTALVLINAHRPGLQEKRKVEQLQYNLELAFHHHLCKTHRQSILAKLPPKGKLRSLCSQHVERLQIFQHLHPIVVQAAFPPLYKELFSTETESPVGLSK
Chain of Vitamin D3 receptor (Homo sapiens) (P11473 whole entry, looked up): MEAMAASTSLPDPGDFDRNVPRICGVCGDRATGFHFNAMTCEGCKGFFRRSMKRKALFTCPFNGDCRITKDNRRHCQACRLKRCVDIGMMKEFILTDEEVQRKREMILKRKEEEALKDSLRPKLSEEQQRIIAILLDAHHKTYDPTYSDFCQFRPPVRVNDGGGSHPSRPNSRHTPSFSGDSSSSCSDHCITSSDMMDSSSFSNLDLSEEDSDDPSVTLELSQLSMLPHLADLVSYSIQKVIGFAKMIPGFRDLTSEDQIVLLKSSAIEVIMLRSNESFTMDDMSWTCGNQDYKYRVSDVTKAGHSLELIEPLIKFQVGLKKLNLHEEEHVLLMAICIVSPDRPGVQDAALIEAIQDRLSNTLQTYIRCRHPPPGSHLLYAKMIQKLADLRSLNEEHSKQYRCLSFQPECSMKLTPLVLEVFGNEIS
Chain of Tumor necrosis factor (Homo sapiens) (P01375 whole entry, looked up): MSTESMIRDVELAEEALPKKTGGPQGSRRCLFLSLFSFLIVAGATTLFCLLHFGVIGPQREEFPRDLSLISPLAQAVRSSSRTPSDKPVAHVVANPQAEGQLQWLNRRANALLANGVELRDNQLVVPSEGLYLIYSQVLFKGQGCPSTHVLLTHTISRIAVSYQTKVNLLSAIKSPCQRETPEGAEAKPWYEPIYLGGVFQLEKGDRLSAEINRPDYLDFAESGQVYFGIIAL
Chain of Peroxisome proliferator-activated receptor delta (Homo sapiens) (Q03181 whole entry, looked up): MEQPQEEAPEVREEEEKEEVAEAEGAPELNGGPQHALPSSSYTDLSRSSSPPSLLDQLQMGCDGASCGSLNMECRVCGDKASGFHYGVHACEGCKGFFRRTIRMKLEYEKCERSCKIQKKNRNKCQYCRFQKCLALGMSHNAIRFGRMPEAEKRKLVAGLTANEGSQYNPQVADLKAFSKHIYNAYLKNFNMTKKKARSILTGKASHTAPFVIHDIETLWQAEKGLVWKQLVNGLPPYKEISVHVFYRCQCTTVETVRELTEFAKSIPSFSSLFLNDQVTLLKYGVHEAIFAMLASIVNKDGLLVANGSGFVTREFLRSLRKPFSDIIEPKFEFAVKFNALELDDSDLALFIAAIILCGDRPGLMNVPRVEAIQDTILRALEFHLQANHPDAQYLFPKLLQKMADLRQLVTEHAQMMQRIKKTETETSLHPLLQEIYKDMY
Chain of Peroxisome proliferator-activated receptor gamma (Homo sapiens) (P37231 whole entry, looked up): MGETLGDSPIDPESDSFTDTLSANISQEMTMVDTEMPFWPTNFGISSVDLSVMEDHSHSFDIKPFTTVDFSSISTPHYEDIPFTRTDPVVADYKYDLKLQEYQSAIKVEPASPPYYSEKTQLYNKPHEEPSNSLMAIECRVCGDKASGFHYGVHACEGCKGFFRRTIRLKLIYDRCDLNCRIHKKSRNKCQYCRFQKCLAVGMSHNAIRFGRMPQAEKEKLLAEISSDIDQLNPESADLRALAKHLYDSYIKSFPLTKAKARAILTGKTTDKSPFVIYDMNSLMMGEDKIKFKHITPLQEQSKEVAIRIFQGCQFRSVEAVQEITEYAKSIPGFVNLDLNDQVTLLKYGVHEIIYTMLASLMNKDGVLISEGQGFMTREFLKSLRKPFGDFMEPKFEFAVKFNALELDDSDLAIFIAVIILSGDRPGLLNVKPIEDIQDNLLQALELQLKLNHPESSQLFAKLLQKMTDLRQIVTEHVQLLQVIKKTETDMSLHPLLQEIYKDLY
Chain of Estrogen receptor (Homo sapiens) (P03372 whole entry, looked up): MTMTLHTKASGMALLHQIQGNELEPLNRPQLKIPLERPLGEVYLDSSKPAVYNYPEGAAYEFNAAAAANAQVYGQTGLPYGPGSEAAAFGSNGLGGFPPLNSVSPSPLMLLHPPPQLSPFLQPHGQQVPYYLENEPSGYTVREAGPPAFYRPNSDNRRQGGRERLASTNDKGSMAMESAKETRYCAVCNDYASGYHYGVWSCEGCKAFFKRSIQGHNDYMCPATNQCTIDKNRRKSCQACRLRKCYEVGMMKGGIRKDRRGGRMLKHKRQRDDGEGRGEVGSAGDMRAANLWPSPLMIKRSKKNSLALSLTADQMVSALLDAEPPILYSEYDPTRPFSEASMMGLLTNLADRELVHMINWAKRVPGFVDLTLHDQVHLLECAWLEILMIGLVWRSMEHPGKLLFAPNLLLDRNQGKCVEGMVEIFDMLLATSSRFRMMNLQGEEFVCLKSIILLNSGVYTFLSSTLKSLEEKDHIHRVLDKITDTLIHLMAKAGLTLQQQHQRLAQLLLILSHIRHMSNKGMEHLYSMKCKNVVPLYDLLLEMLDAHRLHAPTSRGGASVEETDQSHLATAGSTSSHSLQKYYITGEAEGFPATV
Chain of Glucocorticoid receptor (Homo sapiens) (P04150 whole entry, looked up): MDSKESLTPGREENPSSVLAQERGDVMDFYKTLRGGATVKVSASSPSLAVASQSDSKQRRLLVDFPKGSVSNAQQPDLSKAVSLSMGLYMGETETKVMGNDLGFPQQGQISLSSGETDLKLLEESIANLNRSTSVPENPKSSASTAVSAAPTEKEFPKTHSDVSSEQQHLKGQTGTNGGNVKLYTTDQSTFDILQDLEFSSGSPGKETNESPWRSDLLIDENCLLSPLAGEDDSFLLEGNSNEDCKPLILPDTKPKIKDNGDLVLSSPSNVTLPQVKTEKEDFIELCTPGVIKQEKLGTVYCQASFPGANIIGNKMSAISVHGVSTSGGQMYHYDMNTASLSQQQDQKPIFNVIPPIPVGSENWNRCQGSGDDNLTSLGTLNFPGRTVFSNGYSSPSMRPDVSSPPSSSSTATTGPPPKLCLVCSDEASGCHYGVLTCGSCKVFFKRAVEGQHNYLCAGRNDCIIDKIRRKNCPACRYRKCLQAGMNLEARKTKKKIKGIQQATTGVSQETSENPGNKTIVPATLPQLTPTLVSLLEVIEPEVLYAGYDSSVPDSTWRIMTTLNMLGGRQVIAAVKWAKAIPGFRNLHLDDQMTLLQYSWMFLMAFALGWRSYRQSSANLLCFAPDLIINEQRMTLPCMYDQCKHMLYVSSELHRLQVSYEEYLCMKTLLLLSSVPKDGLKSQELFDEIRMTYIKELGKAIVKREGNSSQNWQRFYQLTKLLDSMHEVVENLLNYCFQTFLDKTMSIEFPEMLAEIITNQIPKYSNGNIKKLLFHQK
Chain of Bile acid receptor (Homo sapiens) (Q96RI1 whole entry, looked up): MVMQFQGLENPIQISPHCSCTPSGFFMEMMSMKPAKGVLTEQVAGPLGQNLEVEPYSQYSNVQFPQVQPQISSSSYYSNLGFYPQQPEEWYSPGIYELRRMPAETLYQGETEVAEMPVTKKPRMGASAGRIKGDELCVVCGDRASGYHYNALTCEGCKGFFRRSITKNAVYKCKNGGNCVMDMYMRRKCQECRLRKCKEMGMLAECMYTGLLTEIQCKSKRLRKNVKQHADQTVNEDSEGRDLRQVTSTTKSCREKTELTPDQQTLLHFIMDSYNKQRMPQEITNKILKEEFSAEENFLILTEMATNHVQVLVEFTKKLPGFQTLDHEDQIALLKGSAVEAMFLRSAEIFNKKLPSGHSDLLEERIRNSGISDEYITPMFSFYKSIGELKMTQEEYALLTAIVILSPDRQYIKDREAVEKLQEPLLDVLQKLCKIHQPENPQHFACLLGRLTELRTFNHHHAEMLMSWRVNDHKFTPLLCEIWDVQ

As for `Cc1cc(N=Nc2ccccc2C)ccc1N`, the Potency in experiment [1] was > 92 µM (inactive); in [9] it was 1.88 µM (active) and 4.86 µM (active). Besides, the Potency entry in [2] and in [11] was “inactive” in each case. Also, the activation in experiment [3] is -3.42% (inactive) and -2.58% (inactive); in experiment [4] it was -7.11% (inactive); in [10], -0.0756% (inactive) and -0.721% (inactive). Further, the max response in [5] was -21.5%. The result in experiment [6], in [7] and in experiment [8] was inactive.

In the case of `CCCCC(CC)COC(=O)c1ccc(C(=O)OCC(CC)CCCC)c(C(=O)OCC(CC)CCCC)c1` (stereo not given), the Potency result in [12], in experiment [13], in experiment [14], in experiment [9] and in experiment [11] was “inactive” each time. For the same compound, the activation in experiment [4] is -5.8% (inactive); in experiment [10], 1.1% (inactive). The result in experiment [7], in experiment [8] and in experiment [15] was inactive.

Consider `Clc1ccccc1`, for which, in experiment [16], the Potency is > 92 µM (inactive). Also, the Potency entry in experiment [13], in experiment [14], in experiment [17], in experiment [19] and in experiment [20] was “inactive” in each case. The activation in [4] is -4.89% (inactive). Further, the outcome in experiment [18], in [6], in [7], in experiment [8] and in [15] was inactive. Further, in [5], the max response is -34.6%.

`c1ccc(N=NNc2ccccc2)cc1`: the Potency in [16] is > 92 µM (inactive). Further, the Potency entry in [14], in experiment [2], in experiment [17] and in experiment [11] was “inactive” each time. The max response in experiment [5] is -9.27% and 22.4%. For the same compound, the result in experiment [7] and in experiment [15] was inactive.

For `Cc1ccc(OP(=O)(Oc2ccc(C)cc2)Oc2ccc(C)cc2)cc1`, the Potency in [1] was > 92 µM (inactive); in experiment [20], 13.3 µM (active). The Potency result in [13], in experiment [2] and in [19] was “inactive” in each case. Also, the activation is -0.0057% (inactive) and -10.3% (inactive) in experiment [4]; -1% (inactive) and 2.01% (inactive) in [10]. For the same compound, the result in experiment [18], in experiment [8] and in experiment [15] was inactive. Also, the max response in experiment [5] was 2.39% and -12%.

Take `CN(C)c1ccc(N)cc1`: the Potency in experiment [16] was 72.8 µM (active); in experiment [1], > 92 µM (inactive); in experiment [2] it was 50.1 µM (active); in experiment [17], 31.6 µM [inconclusive] (active); in experiment [9], 33.5 µM (active); in experiment [20], 29.8 µM (active). The activity change, negative = cytotoxicity in [13] is -87% (active). The max response in [5] is -7.4%. The result in experiment [6], in experiment [7] and in experiment [8] was inactive. Also, the Potency entry in experiment [19] is “inactive”.
